Activity calls are given as the source filed them. The calls were made as follows: active = hit-call score of the fitted dose curve at least 0.9, where 1 is the maximum; inactive = score below 0.9.
Experiment: CCTE_Shafer_MEA_dev_inter_network_spike_interval_mean: CCTE's Neural Network Formation Assay for Mean Inter-network Spike Interval, Shafer Lab (AID 2284047);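 as to AC50: potency for a decrease in mean inter-network spike interval below DMSO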
Method: CCTE_Shafer_MEA_dev assay is conducted using Axion Biosystems 48 well microelectrode array (MEA) plates and Maestro recording system. Each well of the MEA plate contains a grid of 16 microelectrodes embedded in the culture surface. Electrically active cells, such as neurons, can be cultured over the electrodes, and electrical activity in these cells can be recorded extracellularly. The spontaneous firing of neurons is captured from each electrode on a microsecond timescale providing both temporally and spatially precise data. […] The CCTE_Shafer_MEA_dev assay uses primary cultures of rat cortical neurons. Recordings are made on days post-plating 5, 7, 9 and 12. As these cultures mature over time, neural networks develop functional activity and form cohesive networks in which electrical activity can be highly coordinated. CCTE_Shafer_MEA_dev_inter_network_spike_interval_mean is 1 of 19 assay components of the CCTE_Shafer_MEA_dev assay. It measures the average time interval between network spikes (temporally-clustered groups of actional potential firing across multiple electrodes) as the average time between peaks of consecutive network spikes during a recording in a microelectrode array (MEA) using Axion Biosystems Maestro 768 channel amplifier with the AxIS adaptive spike detector. To collapse across multiple recordings made on days post-plating 5, 7, 9 and 12, the trapezoidal area-under-the-curve of the component is calculated.Data from the assay component CCTE_Shafer_MEA_dev_inter_network_spike_interval_mean was analyzed into 1 assay endpoint. This assay endpoint, CCTE_Shafer_MEA_dev_inter_network_spike_interval_mean, was analyzed in the negative analysis fitting direction relative to DMSO as the negative control and baseline of activity. Using a type of functional reporter, gain or loss-of-signal activity can be used to understand electrical activity.
On the day prior to culture, each well was coated thoroughly with 150 uL of 0.05% polyethyleneimine (PEI, Sigma Cat P3143) in 50 mM HEPES (Sigma Cat H7523) at a pH of 8. The plate was incubated at 37C for one hour. PEI was rinsed out with 500 uL of sterile water three times. Plates were stored at 4C until the day of culture. This culture was plated at a seeding density of 1.5 x 10^5 cells/well on a 48-well MEA plate, prepared as described above. Cells were administered via a 25 uL media/laminin ([…]; Sigma Cat L2020-1MG) drop directly onto the microelectrode array, as adding the cells with the laminin results in better attachment than pre-coating with laminin. After 2 hours, an additional 475 uL of cortical media was added and the cells returned to the incubator. Exposure starts at day 0 of plating and is continued over twelve days of network development until the experiment is terminated. Cells are fed with fresh medium on DIV 5 and 9, following the recordings on those days. The entire volume of media in the well is exchanged and any vehicle or compound treatment is renewed. Complete details are found in OP-NHEERL/ISTD/SBB/TJS/2015-03-r0 (available on request, email shafer.tim@epa.gov). Measurement of the electrical activity is non-invasive, and recordings can be made from the same plate over multiple different days of the culture. In cortical neurons, this allows for the measurement of extracellular action potentials over the period during which networks form in the MEA plate.

Compound	AC50	outcome
O=C1C2(Cl)C3(Cl)C4(Cl)C(Cl)(Cl)C5(Cl)C3(Cl)C1(Cl)C5(Cl)C24Cl (stereo unspecified)	1.31 nM (active)	
COP(=O)(OC)O/C(=C\Cl)c1cc(Cl)c(Cl)cc1Cl		inactive
CC(=O)[O][Hg][c]1ccccc1	25.5 nM (active)	
O=C(O)C(F)(F)C(F)(F)C(F)(F)C(F)(F)C(F)(F)C(F)(F)C(F)(F)C(F)(F)C(F)(F)C(F)(F)F		inactive
O=C(O)C(F)(F)C(F)(F)C(F)(F)C(F)(F)C(F)(F)C(F)(F)F		inactive
CC(C)(C)c1cc(O)ccc1O		inactive
CCOP(=S)(OCC)Oc1nc(Cl)c(Cl)cc1Cl		inactive
ClC1(Cl)C2(Cl)C3(Cl)C4(Cl)C(Cl)(Cl)C5(Cl)C3(Cl)C1(Cl)C5(Cl)C24Cl (stereo unspecified)		inactive
C=C(C)C(=O)[O][Sn]([CH2]CCC)([CH2]CCC)[CH2]CCC		inactive
Cn1sc(Cl)cc1=O		inactive
CCC(=O)C(CC(C)N(C)C)(c1ccccc1)c1ccccc1 (stereo unspecified)		inactive

— PubChem BioAssay (EPA / NIEHS)
